Tg IFNy HTS: T. gondii growth inhibition under IFN-gamma | activity change, negative = inhibition, % (test concentration not listed) | 69,000 compounds, 3.8% hits | Toxoplasma gondii growth in IFN-gamma-treated host cells; hits give low values | AID 1259416; in the data active = activity change below about -70%, passing the limit was not always enough;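 note: host cells are HeLa cells infected with Toxoplasma gondii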
Starred values were filed as active, the others as inactive; i = inactive; ! = a repeat was not active. The full list was thinned out, with hits kept by preference.

SMILES	Tg IFNy HTS
COc1cccc(Cn2cc(NC(=O)C3(c4cc(C)cc(C)c4)CCOCC3)cn2)c1	-3.9
Cc1occc1C(=O)N1CCc2ccc(=O)n(CC3CC3)c2CC1	0.3
O=c1cc(C2CCCN(Cc3cc4n(n3)CCCNC4)C2)nc[nH]1 (configuration not stated)	8.9
O=C(Nc1cccc(-c2nc3ccccc3o2)c1)c1ccccc1	-12.2
O=C(CC1CC1)N1CC2(C1)[C@H](c1ccccc1)[C@H](CO)N2S(=O)(=O)Cc1ccccc1	-5.1
Cc1ccc(C2c3[nH]c4ccccc4c3CCN2C(=O)C2CC2)cc1 (configuration not stated)	145.9
CCCC(=O)N1CCc2c([nH]c3ccccc23)C1c1ccc(SC)cc1 (configuration not stated)	-24.4
CCCc1sc(C(=O)O)cc1-c1ccncc1	1.7
COC(=O)c1sc2ccccc2c1Cl	8.1
CCNC(=O)c1sc2cc(C)ccc2c1Cl	79.5
Cc1cc(N2CCCN(Cc3ccc(O)c(C(=O)O)c3)CC2)ccn1	-62.3
COc1ccc(S(=O)(=O)Nc2ccc3c(c2)C(=O)N([C@H](C)CO)C[C@@H](C)[C@@H](CN(C)Cc2ccc(C(F)(F)F)cc2)OCCCC[C@@H](C)O3)cc1	-11.1
Cn1cnc(S(=O)(=O)N2CC[C@@H](O)[C@@H]2Cc2cnn(C)c2)c1	-27.3
COc1cc(Cl)c(C)cc1NC(=O)c1nc(Nc2ccccc2)c2ccccc2n1	11.1
COc1ccc(-c2ccccc2[C@H]2[C@@H](C#N)N(C(=O)NC(C)C)[C@H]2CO)cc1	-12.0
CN(CCc1noc(-c2cc3ccccc3[nH]2)n1)C(=O)c1ccncc1	379.8
CCOc1ccc(C2c3[nH]c4ccccc4c3CCN2C(=O)c2cc(OC)c(OC)c(OC)c2)cc1 (configuration not stated)	247.3
CCc1c(C)c2ccc(OCC(=O)OC(C)C)c(C)c2oc1=O	37.4
O=C(C[C@H]1CC[C@H]2[C@@H](COC[C@H](O)CN2C(=O)Nc2ccccc2)O1)NCc1ccccc1F	-8.9
CCc1cn[nH]c1C1CCCN(C(=O)c2c(-c3ccccc3)ccnc2C)C1 (configuration not stated)	6.6
O=C(Nc1ccc(Br)cc1)N1CCC2(CC1)Nc1cc(F)ccc1-n1cccc12	i
CCn1nc(CC(=O)NCCn2nnn(-c3ccccc3)c2=O)c2ccccc2c1=O	-4.6
CCCCN(C1CCN(C(C)=O)CC1)S(=O)(=O)c1ccc2[nH]c(=O)ccc2c1	87.1
O=C(c1cnccn1)N1CCCC2(CCN(Cc3ccncc3)C2)C1 (configuration not stated)	0.7
Cn1c2c(cc(C(=O)N3[C@@H]4CC[C@H]3CNC(=O)C4)c1=O)CCCC2	2.1
SMILES	Tg IFNy HTS
CCOc1ccc(NC(=O)c2nc3ccccc3nc2-n2nc(C)cc2C)cc1	-98.5*
Cn1cc(CCC(=O)N2CCC(c3n[nH]c(=O)n3-c3ccccc3)CC2)cn1	14.8
CN1CCn2c(-c3ccccc3)cnc2C12CCN(S(=O)(=O)c1ccccc1)CC2	-107.8*
Cc1ccc(NC(=O)Nc2ccc(OCc3ccccc3)cc2)cc1NS(C)(=O)=O	-46.2
Cc1cccc(C(=O)N2Cc3cnn(C)c3C(COCC3CC3)C2)n1 (configuration not stated)	-5.7
NC(N)=N/N=C/c1ccc(OS(=O)(=O)c2ccccc2)cc1	-76.8*
Cc1cccc2cc(CN(Cc3ccccc3)C(=O)Nc3ccc(F)cc3)c(=O)[nH]c12	-104.1*
CCN1c2cc(C)ccc2-n2cccc2C12CCN(C(=O)Nc1ccc(F)c(Cl)c1)CC2	0.2
Cc1ccc(C2(O)CCN(C(=O)CCn3nnc4ccccc43)CC2)nc1	-5.7
Cc1[nH]c(/C=C2\C(=O)Nc3ccc(S(=O)(=O)N(C)c4cccc(Cl)c4)cc32)c(C)c1C(=O)N1CCN(C)CC1	-63.9
Cc1ccc(CN2CCC3(CC2)Cc2ccccc2CN(C)C3=O)o1	0.2
Cc1nc(N2CCCC2)nc2c1CCN(C(=O)c1ccoc1)CC2	-4.0
CC(C)(C)c1cc(CN2CCCC3(C2)C(=O)Nc2ccccc23)[nH]n1 (configuration not stated)	7.5
Cc1ccc(C2c3[nH]c4ccccc4c3CCN2C(=O)c2ccnn2C)cc1 (configuration not stated)	175.2
Cc1ccc(NS(=O)(=O)c2cc3c4c(c2)CCN4C(=O)CC3)cc1C	-94.9*
COc1ccc2c(c1)C(C)=CC(C)(C)N2S(=O)(=O)c1ccc(Cl)cc1	-93.1*
COc1c[nH]c(CN2CCCC(CCc3cccc(F)c3)C2)cc1=O (configuration not stated)	-18.9
O=C(NCCc1csc(-c2ccccc2)n1)[C@H]1CCCN1C(=O)c1ccc(F)cc1	12.4
Cc1cccc(NC(=O)c2nnn(Cc3nc(-c4ccc(OC(C)C)cc4)oc3C)c2C)c1C	-89.1*
CC1CCCCN1C(=O)c1ccnn1-c1ccc2ccc(-c3ccccc3)cn12 (configuration not stated)	-85.5*
CC(C)(C)c1ccc(C(=O)CCCN2CCC(OC(c3ccccc3)c3ccccc3)CC2)cc1	-86.0*
COc1ccc(NC(=O)CN2C(=O)CCc3cc(S(=O)(=O)N4CCOCC4)ccc32)cc1OC	4.6
c1coc(CN(CCN2CCOCC2)Cc2ccncc2)c1	2.9
Cc1oc(-c2ccccc2)nc1CSc1nc2c(c(=O)[nH]1)CN(Cc1ccccc1)CC2	-36.3
CCCCOc1cc(C(F)(F)F)nc2ccc(CSc3nc4ccccc4[nH]3)cc12	-86.3*
SMILES	Tg IFNy HTS
Cc1nc2nnc3ccc(C(=O)NCCN(C)C)cc3c2n1CC1CCCO1 (configuration not stated)	2.4
O=C(NN1CC(=O)N(CCc2ccccc2)C1=O)c1cc2c(s1)CCCC2	38.7
CC(C)N1CCOCC2(CCCN(C(=O)c3ccc4cc[nH]c4c3)C2)C1 (configuration not stated)	-3.0
CCC(=O)Nc1nc(-c2ccco2)c(-c2ccncc2)s1	7.5
CCc1cc(-c2cccc(NC(C)=O)c2)nc(N2CCOCC2)n1	-25.5
Cc1cccc(NC(=O)c2c3c(N4CCN(C)CC4)ncnc3n3ccccc23)c1	302.0
COc1ccc(-c2nc(N3CCc4ccccc4C3)c3ccccc3n2)cc1	63.2
Cc1onc(-c2ccccc2)c1C(=O)N1CCC(c2ccccc2C(=O)O)C1 (configuration not stated)	-45.3
COc1cc2c(c(OC)c1OC)-c1c(cc3c(c1OC)OCO3)C[C@H](C)[C@@H](C)C2	-8.5
CNC(=O)c1ccc(-c2cc(C)nc(C3CCCN3Cc3cnc(C)s3)c2)cn1 (configuration not stated)	-0.8
Cc1ccc2[nH]nc(C(=O)N3CCCC(N)CC3)c2c1 (configuration not stated)	-39.6
CCOc1ccc(CC(=O)N2CCC(c3ncc(C(=O)N4CCCC4)c(C)n3)CC2)cc1	-6.6
CN(C)CCN1CCC2(CC1)CC(NCc1cccs1)c1ccccc12 (configuration not stated)	-35.0
Cc1ccc(NC(=O)Nc2ccc(C#N)cc2)cc1Cl	-70.6*
Cc1cc(C)n(Cc2nc(-c3ccc(NC(=O)c4ccc(C)c(C)c4)cc3)oc2C)n1	-87.7*
Cc1oc(C2CCN(S(=O)(=O)c3ccccc3F)CC2)nc1C(=O)N1CCCC1	29.5
OC1(c2ccccc2)c2ccccc2-c2ccccc21	25.5
Cn1cncc1CN1CCOC2(CCCN(c3cccc(C#N)c3)C2)C1 (configuration not stated)	-7.2
COc1cccc(CC2CN(C(=O)Cc3c(C)nc(N)nc3C)CCO2)c1 (configuration not stated)	-3.4
CC(Oc1cccc(-c2ccc(C(=O)N(C)C)cc2)c1)C(N)=O (configuration not stated)	10.2

Screens as filed in PubChem BioAssay.
